EPAC2 ag: agonists of human EPAC2 (RAPGEF4) | Q8WZA2 | EPAC2 activation, biochemical qHTS; response scale: 100% = 6.5 mM cAMP response | Potency, µM (highest dose often 154 µM), for inactives: at the top dose activation, actives largely listed as activators | actives 0.079% (n = 360,000) | AID 720711; also: potency is read from the fitted curve at half-maximal effect; nearly all actives have a fitted effect of over 50% in size
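Compounds were titrated in qHTS against a Rap1B-BODIPY-GDP (250 nM) complex with EPAC2 (100 nM) and GDP (50 uM). BODIPY-GDP release tracked at 480/540 nm over 30 min at room temperature, normalized to 6.5 mM cAMP.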
EPAC2 antagonist: blocks human EPAC2 exchange factor; Q8WZA2; EPAC2 GEF exchange of Rap1B-BODIPY-GDP, fluorescence; Potency, µM (titrated, usually from 114 µM), for the others: at the top dose activity, negative = inhibition, hits mostly inhibitors; actives 0.18% (n = 360,000); also: potency is read from the fitted curve at half-maximal effect; % is scaled to controls: 0 for no effect and ±100 for the full control effect; nearly all actives have a fitted effect of over 45% in size
TSHR antagonist: blocks TSH signaling through the human TSH receptor; actives 0.2% (n = 330,000); P16473; activity change, negative = inhibition, % at 11.5 µM; TSHR-expressing cells, TSH-stimulated cAMP HTRF, 2 h; active compounds read low; AID 504810;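 active = activity change below a set negative limit, meaning inhibition stronger than a set level, cut at about -70% in these data; inconclusive = activity change between two set negative limits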; also: % is scaled to controls: 0 for no effect and ±100 for the full control effect
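Cell-based HTRF cAMP assay; TSHR cells + compound, TSH EC80 (4nM final), 2 h, 37 deg C. Lysis with anti-cAMP cryptate and cAMP-d2, 30 min RT, read 665/620 nm.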
EPAC1 antag: EPAC1 (human) antagonism; EPAC1 GEF assay, Rap1b-BODIPY-GDP exchange fluorescence; actives 0.14% (n = 360,000); O95398; Potency, µM (highest dose often 115 µM), for inactives: at the top dose activity change, negative = inhibition, hits mostly inhibitors;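 also: potency is read from the fitted curve at half-maximal effect; plate controls were vehicle for no effect and positive control for full effect; nearly all actives have a fitted effect of over 50% in size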
Target sequence (O95398 whole entry, looked up): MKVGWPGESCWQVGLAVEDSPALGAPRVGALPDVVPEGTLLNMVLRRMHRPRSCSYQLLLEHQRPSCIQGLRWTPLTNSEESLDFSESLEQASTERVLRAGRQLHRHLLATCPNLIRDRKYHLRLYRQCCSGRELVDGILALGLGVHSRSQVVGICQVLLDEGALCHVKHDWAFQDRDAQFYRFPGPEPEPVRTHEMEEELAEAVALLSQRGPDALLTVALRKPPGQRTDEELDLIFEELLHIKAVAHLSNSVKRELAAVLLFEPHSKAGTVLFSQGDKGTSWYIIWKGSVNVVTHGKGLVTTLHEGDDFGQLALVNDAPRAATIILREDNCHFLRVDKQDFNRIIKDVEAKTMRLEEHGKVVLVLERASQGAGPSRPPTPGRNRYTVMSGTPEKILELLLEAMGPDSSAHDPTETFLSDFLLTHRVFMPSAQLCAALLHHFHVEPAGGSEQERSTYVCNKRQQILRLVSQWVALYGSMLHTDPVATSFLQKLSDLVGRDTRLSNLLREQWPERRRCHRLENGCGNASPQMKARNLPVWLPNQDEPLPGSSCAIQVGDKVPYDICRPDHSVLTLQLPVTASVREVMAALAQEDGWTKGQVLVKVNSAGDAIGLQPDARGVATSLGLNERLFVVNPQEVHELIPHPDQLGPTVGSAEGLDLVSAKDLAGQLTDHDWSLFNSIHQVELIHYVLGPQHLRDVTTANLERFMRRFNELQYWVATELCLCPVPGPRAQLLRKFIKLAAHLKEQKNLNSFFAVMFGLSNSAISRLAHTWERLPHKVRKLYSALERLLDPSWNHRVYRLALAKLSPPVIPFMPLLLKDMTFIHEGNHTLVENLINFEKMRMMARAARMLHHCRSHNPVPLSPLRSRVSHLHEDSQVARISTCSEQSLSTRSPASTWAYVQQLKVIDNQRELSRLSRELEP
EPAC1 agonist: agonists of human EPAC1; Potency, µM (top dose mostly 154 µM), for inactives: at the top dose activation, usual class: activators; EPAC1 agonist qHTS, biochemical assay; response scale: 100% = response to 6.5 mM cAMP; O95398; actives 0.073% (n = 360,000); also: potency is read from the fitted curve at half-maximal effect; nearly all actives have a fitted effect of over 60% in size
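Compounds were pinned as a concentration titration into mixtures of EPAC1 (100 nM), BODIPY-GDP-loaded Rap1B (250 nM) and GDP (50 uM). After 5 min at room temperature, fluorescence was followed for 30 min; activity was scaled to 6.5 mM cAMP.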
PTHR1 ag: PTHR1 (human) receptor agonism; HEK293 GP2 PTHR1 cells, GloSensor cAMP luminescence, 1 h; Potency, µM (titrated, usually from 115 µM), for inactives: at the highest dose activation, usual class: activators; actives 0.075% (n = 410,000); also: potency is read from the fitted curve at half-maximal effect; nearly all actives have a fitted effect of over 55% in size
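HEK-293-derived GP2 cells expressing PTHR1 and a GloSensor cAMP reporter, 3,000/well, plated overnight, given luciferin plus IBMX (each 0.5 mM as added) for 1 h at 37 °C, then compound for 1 h at 37 °C. Luminescence was read after 15 min at room temperature.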
Active calls of the source: *; i = inactive; ? = inconclusive; / = no result given; [ ] = remark or other dose. This is a sample that favours compounds with a hit; in the whole collection about 0.5% have one here. Unless noted, calls follow the shape of the dose curve; as a rule, active = well fitted curve in the direction sought with a large enough effect; inconclusive = small, poorly fitted or top-dose-only effect, or another doubt; inactive = no such curve, though single readings can be large; an effect the other way counts as inactive or inconclusive.

SMILES	EPAC2 ag	EPAC2 antagonist	TSHR antagonist	EPAC1 antag	EPAC1 agonist	PTHR1 ag
COCCn1c(N)c(C(=O)NCC2CCCO2)c2nc3ccccc3nc21 (stereo not drawn)	3%	-27%	-6	?	-8%	i
COc1cccc(CNC(=O)Cn2c(=O)n3nc(-c4cccc(F)c4)nc3c3ccccc32)c1	/	/	/	/	/	i
COc1ccc(NC(=S)N(C(C)C)C2CCN(C(C)C)CC2)cc1Cl	/	/	-81*	/	/	/
CC(=Cc1ccccc1)C=C1SC(=S)N(CCCC(=O)Nc2ccc(C(=O)O)c(O)c2)C1=O	0%	0%	/	50µM*	12%	-51%
COc1cc(C2C=C(c3cccs3)Nc3ncnn32)cc(OC)c1OC (stereo not drawn)	24%	120%	14	82%	100µM*	-7%
CCOC(=O)[C@]12CCC=C1N(Cc1ccc3c(c1)OCO3)C(=O)[C@H](CC(=O)NCc1ccc(C)o1)C2	-3%	?	/	-11%	7%	3%
N#Cc1c(-c2ccccc2)nc(SCc2ccc(Cl)cc2)[nH]c1=O	-2%	?	-44	79µM*	-15%	i
COC(=O)c1cc(-c2ccc(Br)cc2)n[nH]1	-2%	21%	-2	3%	-3%	-9%[57.5 µM]
CC(NC(=O)Nc1nnc(C(F)(F)F)s1)(C(F)(F)F)C(F)(F)F	-3%	-5%	-94*	-15%	-14%	-26%[57.5 µM]
CCC(C(=O)Nc1ccccc1N1CCCC1)c1ccccc1 (stereo not drawn)	-6%	5%	-6	-4%	-1%	-23%
CCOC(=O)N1CC=C2C(C#N)=C(N)C(C#N)(C#N)[C@H](c3ccsc3)[C@H]2C1	15%	-3%	-15	-8%	20%	i
COc1ccc(C(C(=O)NC(C)(C)C)N(CCc2ccccc2)C(=O)CCC(=O)Nc2cc(C)on2)cc1 (stereo not drawn)	9%	-13%	-106*	-13%	-3%	-15%
CN1CC=C2C(C#N)=C(N)C(C#N)(C#N)C(CCc3ccccc3)C2C1 (stereo not drawn)	50µM*	45µM*	-5	?	?	i
CC(C)(C)NC(=O)C(c1cc2ccccc2o1)n1c(=O)c(-c2ccco2)nc2ccccc21 (stereo not drawn)	-1%	-9%	/	-24%	-5%	-4%
C[C@H]1CN(CCc2ccccc2)C(=O)[C@@H]1CC(=O)Nc1ccc(Br)cc1	15%	4%	/	-3%	-5%	i
O=S(=O)(Cc1ccccc1)C(c1ccccc1)S(=O)(=O)Cc1ccccc1	16%	-1%	/	3%	11%	-2%
Cc1nc(CN(C)c2ncnc3ccc(-c4ccc5c(c4)OCO5)cc23)cs1	16%	32µM*	/	-19%	6%	-2%
COc1ccc2oc(-c3ccc(C)c(NC(=O)c4ccc(-c5ccccc5[N+](=O)[O-])o4)c3)nc2c1	/	/	/	/	/	-18%
COc1ccccc1NC(=O)c1ccccc1NS(=O)(=O)c1cccs1	2%	?	2	-26%	-2%	-25%
CCCC(=O)N1CCC1(C)C(=O)Nc1ccc(OC)c(OC)c1 (stereo not drawn)	4%	5%	/	11%	-15%	i
COc1ccc(NC(=O)CSc2nc3sc4c(c3c(=O)n2-c2ccc(OC)cc2)CCN(C)C4)cc1	?	71µM*	-6	-6%	6%	i
O=C(c1ccccc1)c1ccc(O)cc1O	100µM*	96%	3	107%	100µM*	-30%
CC1=NN(C(=O)c2ccccc2)C(O)(c2ccc(Br)cc2)C1 (stereo not drawn)	-1%	-4%	9	1%	4%	-5%
Cc1ccc(NC(=S)NCc2cccn2C)cc1	-1%	-6%	2	0%	7%	3.5µM*
CCOc1ccc(S(=O)(=O)N(C)CC(=O)NCc2ccccn2)cc1	0%	3%	4	2%	-7%	-8%
SMILES	EPAC2 ag	EPAC2 antagonist	TSHR antagonist	EPAC1 antag	EPAC1 agonist	PTHR1 ag
Cn1cccc1/C=C1/SC(=S)N(CC(=O)O)C1=O	13%	7%	6	?	15%	-46%
COc1ccc2[nH]c(C(=O)O)c(CCNC(=O)/C=C/c3ccc(O)c(OC)c3)c2c1	6%	-9%	0	1%	5%	-13%
CCC1CCCCN1CCCNC(=O)c1ccc(CS(=O)(=O)Cc2ccccc2F)o1 (stereo not drawn)	-1%	22µM*	2	-5%	6%	i
CCOC(=O)CSc1nc2sc3c(c2c(=O)n1-c1ccccc1)CCC(C(C)(C)C)C3 (stereo not drawn)	/	/	/	/	/	i
O=C(NCC(c1ccco1)N1CCCC1)c1cccc(S(=O)(=O)Nc2ccc(F)cc2)c1 (stereo not drawn)	-5%	-6%	12	-3%	-6%	i
O=C(Nc1c2c(nn1-c1ccc(F)cc1)CS(=O)(=O)C2)c1ccc2c(c1)OCO2	5%	2%	-8	11%	-10%	i
CC(=O)Nc1ccccc1OCC(=O)NC(C)c1ccccc1 (stereo not drawn)	11%	-6%[57.1 µM]	10	5%	-2%	i
N#Cc1c([N+](=O)[O-])cc([N+](=O)[O-])cc1S(=O)(=O)Cc1ccccc1	-9%	-3%	-81*	-18%	1%	-29%
COc1ccc(CC2=CC(=O)c3ccccc3C2=O)cc1	17%	2%	-83*	-20%	5%	-46%
O=[N+]([O-])c1c(NCCCO)cc(Sc2nc3ccccc3s2)c2nonc12	18%	-8%	-94*	-15%	9%	0%
CCC(Oc1ccccc1)C(=O)Nc1ccccc1N1CCCC1 (stereo not drawn)	13%	50µM*	0	-25%	9%	-8%
Cc1coc2c1C(=O)C(=O)c1c-2ccc2c(C)cccc12	-1%	4%	2	79µM*	-2%	-9%
Cc1ccc(S(=O)(=O)N(Cc2ccccc2)c2ccccc2C(=O)N2CCCCC2)cc1	9%	-2%	-78*	15%	21%	i
CCCC(=O)OCCNc1cc(Sc2nccn2C)c2nonc2c1[N+](=O)[O-]	-10%	19%	-93*	3%	-4%	i
O=C(CCN1C(=O)/C(=C/c2cccs2)SC1=S)Nc1ccc(C(=O)O)c(O)c1	5%	-10%	-21	79µM*	3%	-5%
N#CC1=C(N)N2C(=C(C#N)C1c1cccc(Br)c1)Nc1ccccc12 (stereo not drawn)	2%	-3%	0	13%	5%	-33%

Screens: PubChem BioAssay, National Center for Advancing Translational Sciences (NCATS)
